Only some compounds are listed: those with a hit (about 2.5% of all), similar ones and a draw of the others.
Casp6 inh = caspase-6 (human) enzyme inhibition. P55212. purified caspase-6, Z-VEID-R110 cleavage fluorescence. inhibition, % at 12.5 µM. 350,000 tested, 0.53% active;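 active = mean inhibition across replicates at least about 35%, with every replicate also reaching that limit, limit read from the data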
AF4-AF9 inh = blocks AF4 peptide binding to human AF9. AID 651704. 350,000 tested, 0.47% active. inhibition, % at 10 µM. AlphaScreen, biotin-AF4 peptide binding to FLAG-AF9;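 active = every replicate reaching a set inhibition limit, whatever the replicate mean, cut at about 25% in these data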
Target sequence (P42568 whole entry, looked up): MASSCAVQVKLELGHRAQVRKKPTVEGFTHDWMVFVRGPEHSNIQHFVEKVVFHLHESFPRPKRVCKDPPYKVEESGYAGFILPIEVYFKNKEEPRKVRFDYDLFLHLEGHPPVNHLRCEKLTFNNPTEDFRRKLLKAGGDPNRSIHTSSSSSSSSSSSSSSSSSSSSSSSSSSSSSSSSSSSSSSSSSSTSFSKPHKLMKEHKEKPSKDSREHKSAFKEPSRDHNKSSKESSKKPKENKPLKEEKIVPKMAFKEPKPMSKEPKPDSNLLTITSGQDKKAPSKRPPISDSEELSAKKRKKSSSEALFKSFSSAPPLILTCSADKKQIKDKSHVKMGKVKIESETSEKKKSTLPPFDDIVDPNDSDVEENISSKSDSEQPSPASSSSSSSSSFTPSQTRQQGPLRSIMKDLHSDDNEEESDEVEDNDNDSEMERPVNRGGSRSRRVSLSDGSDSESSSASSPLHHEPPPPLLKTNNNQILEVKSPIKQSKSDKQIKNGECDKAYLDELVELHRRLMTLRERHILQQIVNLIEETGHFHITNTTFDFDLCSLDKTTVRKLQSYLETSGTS
NSD2 HMT inh = blocks human histone methyltransferase NSD2; NSD2 peptide methylation, AlphaScreen, 120 min; 310,000 tested, 0.54% active; O96028; inhibition, % at 12.5 µM; AID 743445; in the data active = inhibition above about 50%
RAD52 inh = RAD52 (human) annealing inhibition; recombinant RAD52 DNA annealing, FRET fluorescence; inhibition, % at 18.7 µM; 360,000 tested, 0.46% active; AID 651710;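 active = every replicate showing at least 50% inhibition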
Ecoli rRNA inh = inhibits bacterial ribosomal RNA function over humanized ribosomes; E. coli WT GFP vs humanized-ribosome RFP mutants, fluorescence, 24 h; stronger effect = lower value; DMSO median 0, no signal -100; GFP signal change (wild-type ribosome), % (no concentration beside the values); 350,000 tested, 1.6% active;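 active = significant combined selectivity score with lowered wild-type GFP, culture density cut under 30%, mutant RFP and density less affected; inactive = any of these conditions unmet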
A number is an active result; . = inactive; / = no result shown.

SMILES	Casp6 inh	AF4-AF9 inh	NSD2 HMT inh	RAD52 inh	Ecoli rRNA inh
COc1ccc(NC(=S)N(Cc2cccc(Br)c2)CC2CCC(C(=O)O)CC2)cc1 (centres undefined)	.	.	.	.	.
COc1ccc(/C=C(\CC(=O)O)c2nc3ccccc3s2)cc1O	.	.	.	.	-25.2
CCN(CC)CC(=O)Nc1cccc2c1C(=O)c1ccccc1C2=O	/	/	.	/	/
CSCCC(C(=O)NCc1ccccc1)n1c(-c2ccc3c(c2)CCO3)nc2ccccc21 (centres undefined)	.	.	/	.	-17
Cc1ccc(C2=NOC(=O)/C2=C\c2ccccc2)cc1	.	.	.	.	/
Cc1ccc2c(c1)c1ccc3c(c1n2C)C(=O)C=CC3=O	/	.	.	.	.
O=C(c1cccc(Cl)c1)C1CCCN(C(=O)c2ccc3c(c2)OCO3)C1 (centres undefined)	.	31.0	.	.	.
Cc1ccc(C)c(OCc2cc(C(=O)N3CC[C@@H]4CCCC[C@H]4C3)no2)c1	.	.	.	.	.
COc1ccc(-c2cc(C(=O)NN)n(-c3ccccc3)n2)cc1	.	.	.	.	.
C[C@H](CO)N1C[C@H](C)[C@H](CN(C)C)Oc2ccc(NS(=O)(=O)c3ccccc3)cc2C1=O	.	.	/	.	.
O=C(N/N=C/c1cc(Br)c(Br)o1)C(O)c1ccccc1 (centres undefined)	40	.	.	.	.
NC(=S)N=Nc1c(O)cc(O)c2[nH]c(=O)ccc12	93	.	/	.	.
CCCCCCN1C[C@@H](n2cc(C3CC3)nn2)[C@H](O)C[C@@H]1c1ccccc1	.	.	/	.	.
C/C(=N\N1CCN(Cc2ccc(Cl)cc2)CC1)c1ccc(F)cc1	.	.	.	.	-18
O=[N+]([O-])c1ccc(NN=Cc2ccc(O)cc2O)nc1	.	.	.	.	-22
COC(=O)C(NC(=O)c1ccccc1)(Nc1nc(C)cs1)C(F)(F)F (centres undefined)	.	.	.	.	-42
CNC[C@@H]1Oc2cc(C#Cc3cccc(OC)c3)ccc2S(=O)(=O)N([C@H](C)CO)C[C@H]1C	.	.	/	.	.
Cn1c2ccccc2c2ccc3c(c21)C(=O)C=CC3=O	.	.	.	.	-25
CN1CCN(C(=O)C[C@@H]2CC[C@H]3[C@@H](COC[C@@H](O)CN3Cc3ccc(Oc4ccccc4)cc3)O2)CC1	.	.	/	.	.
COc1ccc2c3c(n(C)c2c1)[C@H](CO)NCC31CN(Cc2cc(-c3ccccc3)on2)C1	/	40.1	/	80.0	.
O=C(CCc1ccc(O)c(O)c1)NNC(=S)NCCc1ccccc1	.	.	.	.	.
COc1ccc(OC)c(-c2csc(NC(=O)CN3C(=O)NC4(CCCC4)C3=O)n2)c1	.	.	.	.	-25
O=C(c1ccc([N+](=O)[O-])cc1)N(Cc1ccccc1)Cc1ccccc1	.	.	.	.	-26
C[C@@H]1CCCCO[C@H](CN(C)C(=O)Nc2ccc(F)cc2)[C@@H](C)CN([C@H](C)CO)C(=O)c2cc(NS(=O)(=O)c3ccc(F)cc3)ccc2O1	/	/	/	/	.
Cc1ccc(C(=O)OCC(=O)Nc2ccc(C(N)=O)cc2)s1	.	.	/	.	.
SMILES	Casp6 inh	AF4-AF9 inh	NSD2 HMT inh	RAD52 inh	Ecoli rRNA inh
CCc1nc2ccc(C(=O)N3CCC(C(N)=O)CC3)cc2nc1CC	/	/	.	/	/
COc1ccc(N2C(=O)c3ccccc3C2=O)cc1	.	.	.	.	.
O=C(/C=C/c1ccc([N+](=O)[O-])cc1)Nc1cccc(S(=O)(=O)NC2=NCCCCC2)c1	.	.	.	.	-9.4
CN(C)CC(=O)Nc1ccc2c(c1)[C@@H]1C[C@@H](CC(=O)NCc3ccccc3)O[C@@H](CO)[C@@H]1O2	.	.	/	.	.
COC(=O)C1(Cc2ccccc2)NC(c2ccc(F)cc2)C2C(=O)N(C)C(=O)C21 (centres undefined)	/	/	.	/	/
O=C(c1ccccn1)N1C[C@H]2[C@@H](c3ccccc31)[C@@H](CO)N2C(=O)Cc1ccccc1	.	.	/	.	.
CCC(=O)N1CC2(CN(Cc3ccccc3Cl)C2)c2c([nH]c3cc(OC)ccc23)[C@@H]1CO	.	28.5	/	.	.
O=C(COc1ccccc1)NC(=S)N1CCc2ccccc21	.	.	.	.	/
NC(=S)NN=C1CCC(C2CCCCC2)CC1 (centres undefined)	.	.	.	.	-45
N/C(Cc1ccc(Cl)cc1Cl)=N\OC(=O)Cc1ccccc1	.	.	.	.	.
CN(C)c1ccc(N=Nc2ccc(S(N)(=O)=O)cc2)cc1	.	.	.	.	.
CC(C)[C@@H]1COCc2cn(nn2)CC[C@H](Cc2ccc(-c3ccccc3)cc2)C(=O)N1	/	/	/	/	.
CN1C(=O)c2cc(NS(=O)(=O)c3cccc(F)c3)ccc2OC[C@@H]2O[C@@H](CC(=O)N3CCc4ccccc4C3)CC[C@H]21	/	.	/	/	.
CSC1=NCCN1C(=O)Cc1ccc(-c2ccccc2)cc1	.	.	.	.	-19
Cc1c(/C=N\NC(=O)C2(C)CC2(Cl)Cl)cnn1C (centres undefined)	/	/	.	/	/
COc1ccc(S(=O)(=O)N(C)C[C@@H]2Oc3ccc(NC(=O)CCCN(C)C)cc3C(=O)N([C@@H](C)CO)C[C@@H]2C)cc1	.	.	/	.	.
COC(=O)C1CCN(C(=O)COC(=O)c2ccc(OC)c(S(=O)(=O)N3CCCc4ccccc43)c2)CC1	.	.	.	.	.
CC(=O)c1ccc(OCC(=O)Nc2ccc(N3CCCCC3)cc2)cc1	.	25.6	.	.	.
C/C(N)=C(/C#N)C(=O)COC(=O)c1cc2c(s1)CCCC2	.	.	.	.	.
O=C(CN1C(=O)NC(Cc2ccccc2)C1=O)Nc1ccc(F)c(Cl)c1 (centres undefined)	.	.	.	.	-28
CCNC(=O)C[C@@H]1CC[C@H](NC(=O)C2CCOCC2)[C@H](CO)O1	.	.	/	.	.
Cc1cc(Cl)ccc1C(=O)C1CCCN(C(=O)c2cc(C(C)C)no2)C1 (centres undefined)	.	.	.	.	-36.8
CC(C)c1ccc(/C=C/C(=O)N2CCCCCC2)cc1	.	.	.	.	-26
C[C@@H]1CCCCO[C@H](CN(C)C(=O)Nc2ccccc2)[C@H](C)CN([C@@H](C)CO)C(=O)c2cc(NC(=O)Nc3cccc4ccccc34)ccc2O1	.	.	/	.	.
CC(=O)c1c(C)[nH]c(C(=O)Nc2nc(-c3ccc(Cl)cc3)cs2)c1C	/	/	.	/	/
Oc1ccc(/C=N/n2c(-c3ccccc3)n[nH]c2=S)cc1Br	51.9	.	.	.	.
Cc1ccc(NC(=O)c2ccc(NCCCN3CCC(C)CC3)c([N+](=O)[O-])c2)cc1F	.	.	.	.	-25.0

Screening data deposited in PubChem BioAssay by Broad Institute.
